Key:
Experiment in all cases: PBM binding z-score (relative to random genomic background probes); higher = stronger binding; sequences stand for … in GC…GCGATTGACAGCGTAGAATGAAGG
[1] = system: RARb homodimer (NR concentration 270 nM)
Procedure, shortened: (§1)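 Probes were double-stranded and carried 34-nt variable regions with direct-repeat seeds, single-nucleotide variants, half-site ablations and random human genomic background sequences, printed on custom Agilent 4×180K protein-binding microarrays. Arrays were incubated 1 h with ligand-free nuclear receptor dimers in PBS pH 7.4, 2% milk, 0.02% Triton X-100, 1 mM DTT, 0.2 mg/mL BSA and 0.4 mg/ml salmon testes DNA. Antibodies against each partner (one per run) detected binding, and scanned fluorescence was regression-normalized. Binding z-scores use the random background probes as reference.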

[2] = system: RARg:RXRa (NR concentration 270 nM, RXRa partner concentration 90 nM)
Procedure, shortened: as §1

[3] = system: RARg homodimer (NR concentration 270 nM)
Procedure, shortened: as §1

[4] = system: RXRa DBDmut IVT, anti-RXR (DBD mutation: RXRa K156A/R161A, NR concentration 90 nM)
Procedure, shortened: as §1

[5] = system: RXRa homodimer (NR concentration 180 nM)
Procedure, shortened: as §1

[6] = system: THRa:RXRa (NR concentration 90 nM, RXRa partner concentration 90 nM)
Procedure, shortened: as §1

[7] = system: THRa homodimer (NR concentration 90 nM)
Procedure, shortened: as §1

[8] = system: VDR homodimer (NR concentration 270 nM)
Procedure, shortened: as §1

Sequence | PBM binding z-score [1] | PBM binding z-score [2] | PBM binding z-score [3] | PBM binding z-score [4] | PBM binding z-score [5] | PBM binding z-score [6] | PBM binding z-score [7] | PBM binding z-score [8]
CATACAGGGTCAGCTAGGTCAGAGTAGGGACGGC | 4.28 | 5.09 | 5.08 | 1.93 | 4.95 | 4.07 | 2.33 | 2.85
CAAACTAGGTCAAGGTCCAAGTCGGTTTGTGCCA | 3.59 | 3.87 | 5.33 | 1.76 | 3 | 3.18 | 1.67 | 1.7
TCTTGTAGATCAATAGATGTTAAGAAAGTGCGCT | -0.256 | 0.00708 | 0.206 | 0.767 | 0.395 | -0.118 | -0.769 | -0.147
GCTGCTAGGTCAGGTTGGGCAGCTAACGGGTACG | 2.36 | 2.43 | 3.88 | 0.101 | 0.717 | 1.91 | 0.583 | 0.178
TCTTGTAGATCAACAGGAGGTTAAGAAAGATCGA | 0.548 | 0.934 | 0.306 | 0.35 | 0.762 | 0.782 | -0.703 | -0.387
CCGACTTGGGCAAGGTTACCATAACGCACAGCCA | 0.919 | 0.796 | 0.586 | 0.164 | 1.05 | 1.17 | 0.449 | 0.117
GTACCAAGGTGAATAGGTCGTTGTTGAGTAGGCG | 1.89 | 2.4 | 1.05 | 0.135 | 1.64 | 1.81 | 0.601 | 0.168
GCGACTGGGGCGTCAGCAGGTTACCATAACTTAA | 0.457 | 0.162 | -0.368 | -0.119 | 0.154 | 0.661 | -0.199 | -0.488
ATCGAAAGGTCGACGTGGTGAGTATACACCGTTT | 2.74 | 4.04 | 4.24 | 1.23 | 4.03 | 1.89 | -0.255 | 0.481
GGAACGAGGGCAAAGTTAATAGCATCTGTCGACG | 1.24 | 1.77 | 1.99 | 2.78 | 1.55 | 1.27 | -0.176 | 1.31
ACAGACAGGTGATGAATGTAACTCAGGCTATCAT | -0.0762 | 0.375 | 0.506 | -0.126 | 0.591 | 0.0526 | -0.294 | -0.0787
AGAATGAGATTATTAAGATCAGGGAATTGCGGTC | -0.433 | -0.202 | 0.0706 | -0.35 | -0.434 | -0.315 | -0.66 | -0.308
ATCGAAAGGTCGTGAGGTGAGTATTCAGAAAGGC | 3.27 | 4.51 | 4.1 | 1.91 | 5.4 | 3.48 | 1.52 | 0.921
CCTAGCAGGCCAAACTGGGTCACTCAAGGCTTGA | 2.17 | 1.16 | 1.51 | 0.301 | 0.807 | 3.68 | 0.159 | -0.107
ATACCAAGGTGATCGTGAGGTCGCTGATACTAAC | 1.68 | 2.37 | 0.989 | 0.175 | 1.43 | 3.3 | 2.48 | 1.6
ATATGTAGGTTACATACGGGTCATTCAGGCTATG | 2.71 | 4.44 | 2.41 | 0.906 | 3.48 | 2.73 | 0.593 | 2.29
CCTTACGGGTCACTGAGAGGTTATAGCATTTGGA | 3.75 | 6.72 | 4.64 | 1.75 | 5.62 | 3.46 | 0.613 | 1.78
TCAGACAGGTGAGGGTAACTCAGGTACGCAGTCG | 0.992 | 0.551 | 0.485 | 0.971 | 0.746 | 2.35 | 0.442 | 0.115
TCTAGTTGGTCACGGAGGTCACTCACGACGGGTA | 4.12 | 4.23 | 4.31 | 1.24 | 3.96 | 3.23 | 2.26 | 2.93
GCTAGCAGGCCATTTGGGTCACTCACTGACGGGC | 1.96 | 0.722 | 1.04 | 0.199 | 0.604 | 1.73 | 0.972 | 0.0479
TCTTGTAGATCAACAGGAGGATAAGAAAGATCGA | -0.517 | 0.227 | 0.396 | 0.36 | 0.432 | 0.177 | -0.392 | -0.362
GCATATAGGTAATACCAGGTGAAAGTCCGATTGT | 0.327 | 0.203 | 0.193 | 0.247 | 0.369 | 3.99 | 0.748 | -0.0397
TAGAGTAGGTTACCAATGGGGCATTCAGCTTTCT | 1.09 | 1.76 | 1.12 | 0.201 | 0.73 | 0.389 | -0.222 | -0.0971
CCGAGTAGGCTATGGGGCATTCAGGCAACGGTGA | -0.154 | -0.57 | -0.466 | -0.62 | -0.38 | -0.343 | -0.619 | -0.709
CGAACTAGGTCATCCAGGAGAGTGAATACATTGA | 2.87 | 3.87 | 4.68 | 2.19 | 2.84 | 2.93 | 0.976 | 0.755
TAGCCTAGGTCATGCGGACCAGTATAGTGTCGGC | 2.76 | 3.99 | 4.25 | 0.668 | 3.05 | 2.84 | 1.12 | -0.0352
TATACAGGGTCAAAGGCGAGAGTACGAATGTCGA | 3.17 | 5.39 | 5.04 | 2.92 | 6.67 | 3.42 | 0.888 | 3.09
AGTCAAAGTTCATCTAGGTAGCGTAAGATATGCT | 3.79 | 5.6 | 5.81 | 4.63 | 4.48 | 2.62 | -0.478 | 5.34
CCAGACAGGTAAGAAGGTAACTCAGCCTCGATTA | -0.0494 | 0.201 | 0.207 | -0.00945 | 0.0209 | 0.0122 | 0.113 | -0.0609

From the supplement of paper PMC6555819
